This note sets out measurements from PubChem BioAssay (NCI).

About 83,000 compounds went through this panel and 20% of them were active in at least one assay; those are over-represented in the sample as a whole.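 Plates (96-well) were seeded with cells, treated with compound at one concentration, and incubated for 48 hours before percent growth was determined.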 Unmarked numbers belong to inactive results. Activity calls are given as the source filed them. The calls were made as follows: active = growth percent below 10; inactive = the rest.

Test systems include NCI-H23 lung; NCI-H226 lung; NCI-H322M lung; HOP-62 NSCLC; NCI-H460 lung; HOP-92 NSCLC; NCI-H522 lung; A549/ATCC NSCLC; 786-0 renal; COLO 205 colon; DU-145 prostate; K-562 leukemia; MALME-3M melanoma; MDA-MB-231 breast; RXF 393 renal; SF-268 CNS; SF-295 CNS; SF-539 CNS; UACC-257 melanoma; M14 melanoma.
Experiment in all cases: NCI-60 one-dose screen, 48 h (100 = growth as untreated, 0 = no growth, -100 = all killed)
Conditions in all cases: 10 µM unless noted

Turning to `Cn1ccc2c(c1=O)C(=O)c1nccc3c1c-2nc1ccccc13`, the growth in the assay with NCI-H23 lung was -66.6% (active); in the assay on NCI-H226 lung, 83.1%; in the assay with NCI-H322M lung, 17.4%; in the assay with HOP-62 NSCLC it was -86.6% (active); in the assay with NCI-H460 lung, -74.7% (active); in the assay on HOP-92 NSCLC it was 62.8%. The growth with NCI-H522 lung is -68.5% (active); in the assay with A549/ATCC NSCLC, -87.4% (active); with 786-0 renal, -95.5% (active); in the assay with COLO 205 colon, -75.5% (active); in the assay with DU-145 prostate, -88.3% (active); in the assay on K-562 leukemia, -46.6% (active). For the same molecule, the growth in the assay with MALME-3M melanoma was 89.3%; in the assay on MDA-MB-231 breast, -85.5% (active); with RXF 393 renal, 40.8%; in the assay on SF-268 CNS, -69.2% (active); with SF-295 CNS it was -66% (active); in the assay with SF-539 CNS it was -28.9% (active). Further, the growth is 108% in the assay with UACC-257 melanoma and 82.9% in the assay with M14 melanoma.
Regarding `COc1ccc(-c2csc(C3=C(O)CN(C(C)C)C3=N)n2)cc1OC`, the growth with NCI-H23 lung was 101%; in the assay on NCI-H226 lung, 84.4%; with NCI-H322M lung it was 91.6%; in the assay with HOP-62 NSCLC it was 87%; in the assay on NCI-H460 lung, 120%; in the assay on HOP-92 NSCLC it was 43%. Also, the growth is 89.1% in the assay with NCI-H522 lung; 88.7% in the assay with A549/ATCC NSCLC; 89.7% in the assay with 786-0 renal; 128% in the assay on COLO 205 colon; 108% in the assay with DU-145 prostate; 87.7% in the assay on K-562 leukemia. Besides, the growth with MALME-3M melanoma is 96.4%; with MDA-MB-231 breast, 81.1%; with RXF 393 renal it was 83.6%; with SF-268 CNS it was 117%; with SF-295 CNS, 113%; in the assay on SF-539 CNS, 88.9%. Moreover, the growth in the assay with UACC-257 melanoma was 105%; with M14 melanoma, 136%.
`FC(F)(F)c1cc(Nc2ccc3cc(OCCCN4CCOCC4)ccc3n2)ccc1Cl`: the growth was 36% with NCI-H23 lung; 68.2% with NCI-H226 lung; 66.4% with NCI-H322M lung; 12.3% in the assay on HOP-62 NSCLC; 6.76% (active) with NCI-H460 lung; 26.1% in the assay on HOP-92 NSCLC. Further, the growth in the assay on NCI-H522 lung is -22.1% (active); in the assay with A549/ATCC NSCLC, 28.3%; in the assay with 786-0 renal it was -64.5% (active); in the assay with COLO 205 colon it was -69.3% (active); in the assay with DU-145 prostate, 47.6%; with K-562 leukemia, -27.3% (active). Besides, the growth in the assay with MALME-3M melanoma was 47.4%; with MDA-MB-231 breast, -17.8% (active); in the assay on RXF 393 renal, -0.217% (active); in the assay on SF-268 CNS, 46.9%; in the assay with SF-295 CNS, -56.7% (active); in the assay on SF-539 CNS, -0.973% (active). Moreover, the growth was 49.2% with UACC-257 melanoma and 19% in the assay on M14 melanoma.
With `CCc1c2c(nc3ccc(OC(=O)OCc4ccc(B5OC(C)(C)C(C)(C)O5)cc4)cc13)-c1cc3c(c(=O)n1C2)COC(=O)[C@]3(O)CC`, the growth with NCI-H23 lung is -30.6% (active); with NCI-H226 lung, -59.9% (active); in the assay on NCI-H322M lung, 1.92% (active); in the assay on HOP-62 NSCLC, -10.7% (active); in the assay with NCI-H460 lung, -6.28% (active); in the assay on HOP-92 NSCLC it was 9.38% (active). Moreover, the growth in the assay on NCI-H522 lung was -28.3% (active); in the assay on A549/ATCC NSCLC, 3.37% (active); in the assay on 786-0 renal, 11.7%; in the assay with COLO 205 colon, 7.72% (active); in the assay on DU-145 prostate, 4.84% (active); in the assay with K-562 leukemia, 13.1%. Besides, the growth in the assay on MALME-3M melanoma is -43.9% (active); with MDA-MB-231 breast, 17.4%; with RXF 393 renal, -64.7% (active); in the assay with SF-268 CNS, -7.41% (active); in the assay on SF-295 CNS, 0.0181% (active); in the assay with SF-539 CNS it was -62.9% (active). The figures for the growth in the assay on UACC-257 melanoma and in the assay with M14 melanoma were -60% (active) and 4.15% (active), respectively.
Turning to `NC(N)=NN=C(c1ccccc1)c1ccccc1`, the growth is 17.8% in the assay with NCI-H23 lung; 51.4% in the assay on NCI-H226 lung; 45.5% in the assay with NCI-H322M lung; 28.6% in the assay with HOP-62 NSCLC; 14.4% with NCI-H460 lung; 60.7% with HOP-92 NSCLC. Moreover, the growth with NCI-H522 lung is 28.2%; with A549/ATCC NSCLC it was 50.8%; with 786-0 renal it was 26.2%; in the assay on COLO 205 colon it was -0.806% (active); with DU-145 prostate, 22.8%; in the assay with K-562 leukemia, 21.7%. In addition, the growth with MALME-3M melanoma was 48.8%; in the assay on MDA-MB-231 breast, 59.6%; in the assay on RXF 393 renal, -28.4% (active); in the assay on SF-268 CNS, 46.1%; in the assay with SF-295 CNS, 43%; with SF-539 CNS, 19.3%. In addition, the growth is 64.4% in the assay with UACC-257 melanoma and -6.76% (active) in the assay on M14 melanoma.
For the molecule `CN(C)CC1=NC2SC=C(c3ccccc3)C2C(=O)N1CC#N` (stereo not given), the growth in the assay with NCI-H23 lung is 102%; in the assay with NCI-H226 lung, 85.5%; with NCI-H322M lung, 89.2%; in the assay on HOP-62 NSCLC, 102%; in the assay on NCI-H460 lung it was 115%; in the assay with HOP-92 NSCLC, -14.6% (active). The growth in the assay on NCI-H522 lung was 84.5%; in the assay with A549/ATCC NSCLC it was 96.3%; in the assay with 786-0 renal, 96.2%; in the assay with COLO 205 colon, 130%; in the assay on DU-145 prostate it was 111%; in the assay on K-562 leukemia, 60%. Moreover, the growth was 83.1% with MALME-3M melanoma; 92% in the assay with MDA-MB-231 breast; 81.3% in the assay with RXF 393 renal; 109% with SF-268 CNS; 99.2% in the assay with SF-295 CNS; 101% with SF-539 CNS. In addition, the growth is 108% in the assay on UACC-257 melanoma and 105% in the assay with M14 melanoma.
Take `COc1ccc(-c2[nH]c(=S)n(C(CC3(C)NCC(=O)N3n3c(-c4ccccc4)cc(C)nc3=S)c3ccc(OC)cc3)c(=O)c2Br)cc1` (stereo not given): the growth is 70.8% in the assay with NCI-H23 lung; 57.1% in the assay with NCI-H226 lung; 82.2% in the assay with NCI-H322M lung; 66.9% with HOP-62 NSCLC; 73.1% with NCI-H460 lung; 38.5% in the assay on HOP-92 NSCLC. For the same molecule, the growth in the assay with NCI-H522 lung was 42.4%; in the assay on A549/ATCC NSCLC, 72%; in the assay on 786-0 renal, 83.3%; in the assay with COLO 205 colon, 74.9%; in the assay with DU-145 prostate, 66.6%; in the assay on K-562 leukemia it was 14.8%. For the same molecule, the growth was 90.2% in the assay on MALME-3M melanoma; 79.9% in the assay on MDA-MB-231 breast; 65.5% in the assay with RXF 393 renal; 75.6% in the assay with SF-268 CNS; 61.9% with SF-295 CNS; 58.4% in the assay with SF-539 CNS. The growth with UACC-257 melanoma is 88.9%; in the assay on M14 melanoma, 70.9%.
